# Measurements reported in PubChem BioAssay (Tox21).
# A number with no mark means an inactive call. Calls of active or inactive are those of the source. Calls come from the whole dose curve.
# Experiment: G protein-coupled receptor (GPCR) small molecule agonists, calcium flux assay: HEK293 wild type cell line counter screen (AID 1920065)
# Conditions: HEK293 WT calcium flux, fluorescence, agonist mode; series mostly up to 57.6 µM; activation: at the top concentration
# From the text: U.S. Tox21 Program National Center for Advancing Translational Sciences [NCATS] Division of Preclinical Innovation [DPI] U.S. Environmental Protection Agency [EPA] National Institutes of Environmental Health Sciences [NIEHS] National Toxicology Program [NTP] U.S. Food and Drug Administration [FDA] Assay overview: The increased intracellular calcium release that occurred upon G protein-coupled receptor (GPCR) activation led to the frequent use of calcium flux assays to detect GPCR activation. For the purpose of studying and screening compounds that may activate GPCR, receptor-overexpressing models were typically generated using Hek293 wild-type (WT) cells. In order to eliminate the compounds that may have induced calcium release for non-specific activation, a counter-assay utilizing calcium flux on Hek293 WT cells was performed. The data were formulated in order to serve as a control for any calcium flux detection utilizing Hek293 cells with either GPCR overexpression or gene modification. The procurement of Hek293 WT cells from ATCC. Fluorescence intensity can be utilized to determine the activation of the compound in a calcium flux assay. As a counter control, this cell line was utilized to screen the Tox21 10K compound library.
# Assay Protocol Summary: Hek293 cells were dispensed at 1500cells/4uL/well in 1536-well black wall/clear bottom plates using a multidrop dispenser. After the assay plates were incubated at a 37 C/5% CO2 incubator for 18 hours, 4 uL of Calcium Dye Solution was added to each well. The plates were incubated at 37 C for 1 hour. For agonist mode, 23 nL of compounds dissolved in DMSO, positive control (ATP) or DMSO only was transferred to the assay plate by a pin tool station. The fluorescence intensity in the plates was measured using FDSS 7000EX kinetic plate reader with a filter set of Ex/Em=480/540 for 3 min at 1 sec intervals. Each test compound was measured at 15 concentrations and in triplicates.
# % is set by controls: 0 for no effect and ±100 for the full control effect.
Structure (SMILES),activation,Potency
C[C@H](N)[C@H](O)c1ccc(O)c(O)c1,0.725% [at 26.5 µM],–
Cc1cnc2c(C(=O)O)c(Cl)ccc2c1,0.0144%,–
NNCCO,0.0081%,–
Oc1c(I)cc(I)cc1I,1.48%,–
CCCCCl,-0.245%,–
Cc1nnc2n1-c1sc(CCC(=O)N3CCOCC3)cc1C(c1ccccc1Cl)=NC2,-0.163% [at 26.5 µM],–
CC[C@H](C)[C@H]1O[C@]2(C=C[C@@H]1C)C[C@@H]1C[C@@H](C/C=C(\C)[C@@H](O[C@H]3C[C@H](OC)[C@@H](O[C@H]4C[C@H](OC)[C@@H](O)[C@H](C)O4)[C@H](C)O3)[C@@H](C)/C=C/C=C3\CO[C@@H]4[C@H](O)C(C)=C[C@@H](C(=O)O1)[C@]34O)O2,0.982% [at 26.5 µM],–
N[C@@H]1C[C@H]1c1ccccc1,3.17% [at 26.5 µM],–
CC(=O)[O-].CC(=O)[O-].[Hg+2],17%,–
Nc1ccc2c(c1)Cc1ccccc1-2,-0.414%,–
ClC1=C(Cl)[C@]2(Cl)[C@@H]3[C@H]4C[C@H]([C@@H]5O[C@H]45)[C@@H]3[C@@]1(Cl)C2(Cl)Cl,-0.51%,–
O=S(=O)(C(Cl)(Cl)Cl)C(Cl)(Cl)Cl,1.35%,–
ClSC(Cl)(Cl)Cl,0.355%,–
COc1nn(C(=O)NS(=O)(=O)c2ccccc2OC(F)(F)F)c(=O)n1C,6.35%,–
CCOC(=O)OC1=C(c2cc(C)ccc2C)C(=O)NC12CCC(OC)CC2 (stereo not given),0.325%,–
CCC(CC)(CNC(=O)CCCO)c1cccc(OC)c1,-0.141% [at 26.5 µM],–
Nc1c(Br)cc(Br)c2c1C(=O)c1ccccc1C2=O,0.165% [at 11.8 µM],–
O=C(O)CBr,-0.114%,–
CC(C)C(=O)Cl,-0.677%,–
O=c1oc2ccccc2c(O)c1C1CCCc2ccccc21 (stereo not given),-2.94%,–

Structure (SMILES),activation,Potency
OC(c1ccc(Cl)cc1)(c1ccc(Cl)cc1)C(Cl)(Cl)Cl,-0.939%,–
COP(=S)(NC(C)C)Oc1ccc(C)cc1[N+](=O)[O-] (stereo not given),-1.73%,–
ClC(Cl)=C(Cl)Cl,-0.123%,–
ClC1=C(Cl)[C@]2(Cl)[C@@H]3[C@@H](Cl)[C@H]4O[C@H]4[C@@H]3C1(Cl)C2(Cl)Cl,4.99%,–
C[C@@H]1CC2=CC(=O)CC[C@@H]2[C@H]2CC[C@@]3(C)[C@@H](CC[C@]3(C)O)[C@@H]21,-0.262% [at 26.5 µM],–
CC(C)[C@@H](C(=O)O[C@@H](C#N)c1cccc(Oc2ccccc2)c1)c1ccc(Cl)cc1,–,inactive
CCS(=O)(=O)c1cccnc1S(=O)(=O)NC(=O)Nc1nc(OC)cc(OC)n1,-0.138%,–
C=COC(C)=O,-1.17%,–
CC(Cc1ccccc1)NCc1ccccc1Cl (stereo not given),-4.28% [at 26.5 µM],–
CC(=O)c1cc2c(cc1C)C(C)(C)C(C)CC2(C)C (stereo not given),-0.562%,–
C=CCOC(C)=O,0.543%,–
OC(c1ccc(F)cc1)(c1cncnc1)c1ccccc1Cl (stereo not given),-1.82%,–
FC(F)OC(F)(F)C(F)Cl (stereo not given),-0.0018%,–
O=C(O)CCCCCCNC1c2ccccc2CCc2ccccc21,-0.24% [at 26.5 µM],–
CC(CC(C(N)=O)(c1ccccc1)c1ccccc1)N(C)C (stereo not given),0.906% [at 26.5 µM],–
CCOP(=S)(OCC)Oc1ccc(S(C)=O)cc1 (stereo not given),-3.07%,–
O=C(Cc1ccccc1)OCc1ccccc1,-0.248%,–
CCC1(C2=NCCN2)Cc2ccccc2O1 (stereo not given),0.152% [at 26.5 µM],–
CC(=O)/C=C/c1ccc2c(c1)OCO2,-0.809%,–
O=[Se]=O,0.149% [at 26.5 µM],–
